Compound activity: PubChem BioAssay, National Center for Advancing Translational Sciences (NCATS)
ELG1 genotox: induces genotoxicity in HEK293T cells with luciferase-tagged ELG1 | HEK293T ELG1-luciferase reporter, luminescence, 16 h | Potency, µM (series often up to 46 µM), hits mostly activators | 330,000 tested, 1.3% active; further: nearly all actives have a fitted effect of over 60% in size
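Reporter readout depends on ELG1 protein level, which increases with genetic stress. After 16 hr compound exposure at 37 °C, luciferase activity was quantified using ONE-Glo.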
ELG1 repair inh: blocks ELG1-dependent DNA repair in HEK293T cells; AID 504467; 330,000 tested, 2.3% active; Potency, µM (series often up to 46.1 µM), most hits filed as inhibitors; HEK293T ELG1-luciferase reporter, luminescence, 16 h; DNA damage induced by 5-fluorouridine; further: nearly all actives have a fitted effect of over 55% in size
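Quantitative HTS, concentration-response format. 2,000 cells/well co-treated with 5-fluorouridine and compound, 16 hr in 5% CO2 at 37 °C; ONE-Glo luminescence read after 30 min.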
NPC1 prom act: activates the NPC1 promoter | Potency, µM (titrated, usually from 9.22 µM), most hits filed as activators | 320,000 tested, 2.4% active | Huh7 NPC1 promoter luciferase reporter, 24 h; further: nearly all actives have a fitted effect of over 60% in size
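Readout is luciferase luminescence, reflecting NPC1 promoter activation in stably transfected Huh7 cells after 24 h compound exposure at 37 °C in reduced-serum medium with 10% FBS.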
FLuc counter: counter-screen for miR-21 project: firefly luciferase inhibitors or activators. P08659. purified FLuc, Km substrates, luminescence inhibition. Potency, µM (doses to about 57.5 µM), most hits filed as inhibitors. 360,000 tested, 6.9% active. AID 588342; further: nearly all actives have a fitted effect of over 55% in size
Target sequence (P08659 whole entry, looked up): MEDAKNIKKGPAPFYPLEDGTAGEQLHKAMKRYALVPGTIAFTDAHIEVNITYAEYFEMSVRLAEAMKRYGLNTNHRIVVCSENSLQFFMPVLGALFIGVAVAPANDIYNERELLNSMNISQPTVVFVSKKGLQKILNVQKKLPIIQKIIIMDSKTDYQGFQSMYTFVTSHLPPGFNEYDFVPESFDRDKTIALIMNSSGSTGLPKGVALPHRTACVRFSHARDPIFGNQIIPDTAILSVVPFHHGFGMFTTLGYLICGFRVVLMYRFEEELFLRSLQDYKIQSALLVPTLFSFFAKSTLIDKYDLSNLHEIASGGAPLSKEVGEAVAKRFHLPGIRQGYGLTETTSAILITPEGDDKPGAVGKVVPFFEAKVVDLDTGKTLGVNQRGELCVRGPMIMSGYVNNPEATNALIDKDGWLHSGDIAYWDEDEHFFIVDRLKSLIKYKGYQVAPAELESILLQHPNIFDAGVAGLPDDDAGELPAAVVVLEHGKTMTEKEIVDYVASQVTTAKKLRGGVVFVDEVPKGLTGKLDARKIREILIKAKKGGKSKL
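Purified P. pyralis luciferase, 10 nM final, with Km-level 10 uM D-luciferin and 10 uM ATP in 50 mM Tris acetate pH 7.5, 10 mM Mg acetate, 0.01% Tween-20, 0.05% BSA; 6-point qHTS titration about 60 µM downward; luminescence read.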
Rab9 promoter act: activators of Rab9 promoter. Huh7 Rab9 promoter-luciferase reporter, luminescence, 24 h. Potency, µM (series often up to 9.22 µM), most hits filed as activators. AID 485297. 320,000 tested, 2.8% active; further: nearly all actives have a fitted effect of over 60% in size
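Luciferase signal after 10 min detection reagent at ambient indicates Rab9 promoter upregulation; stably transfected Huh7 cells were treated 24 h with compound in DMSO at 37 °C, 5% CO2.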
SMN2 splice enh: SMN2 splice variant enhancement | HEK293 SMN2-luciferase splicing reporter, luminescence, 30-36 h | Potency, µM (titrated, usually from 46.1 µM), usual class: activators | 210,000 tested, 2.8% active | AID 1458; further: nearly all actives have a fitted effect of over 55% in size
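HEK293 cells carry an SMN2 minigene-luciferase reporter in which exon 7 inclusion puts luciferase in frame. Cells were seeded at 2000 cells/well, attached for 10-12 hours, then exposed to compounds for 30-36 hours at 37C before ONE-Glo luminescence.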
Each line names hits and unclear results; the compound was inactive in the other large screens. Hits are enriched below; roughly 9.4% of the tested compounds scored in any of these assays. The call rests on the fitted dose curve; in most records, active means well fitted curve in the direction sought with a large enough effect; inconclusive means small, poorly fitted or top-dose-only effect, or another doubt; inactive means no such curve, though single readings can be large; an effect the other way counts as inactive or inconclusive.

COc1ccccc1-c1ncnn1-c1sc2c(c1C#N)CCCCC2	FLuc counter 1.5µM (no result: ELG1 genotox, ELG1 repair inh, NPC1 prom act, Rab9 promoter act)
CC1(C)CC(=O)c2cnc(N3CCc4ccccc43)nc2C1	ELG1 genotox inconclusive, ELG1 repair inh inconclusive, NPC1 prom act 2.82µM, FLuc counter 2.13µM, Rab9 promoter act 3.55µM (no result: SMN2 splice enh)
CCOc1ccc(N(CC)S(=O)(=O)N2CCCC(C(=O)Nc3ccc(NC(C)=O)cc3)C2)cc1 (configuration not stated)	none (no result: ELG1 genotox, ELG1 repair inh, NPC1 prom act, Rab9 promoter act, SMN2 splice enh)
CC(C)NS(=O)(=O)c1ccc2nc(NC(=O)c3cncc(Br)c3)sc2c1	FLuc counter 19µM (no result: ELG1 genotox, ELG1 repair inh, NPC1 prom act, Rab9 promoter act, SMN2 splice enh)
O=C(c1cc2ncc(Br)cn2n1)N1CCN(C(=O)c2ccco2)CC1	none
COc1ccc(NC(=O)CC2C(=O)N(c3ccc(F)cc3)C(=O)N2Cc2ccc3c(c2)OCO3)cc1 (configuration not stated)	none (no result: ELG1 genotox, ELG1 repair inh, NPC1 prom act, Rab9 promoter act)
COc1cc(/C=N/NC(=O)COc2ccc(C)cc2)ccc1OC(=O)c1cccs1	ELG1 repair inh inconclusive, FLuc counter 10.7µM
CN(Cc1ccccc1)C(=O)c1cccc(NC(=O)c2nsc3ccccc23)c1	FLuc counter 9.53µM (no result: ELG1 genotox, ELG1 repair inh, NPC1 prom act, Rab9 promoter act, SMN2 splice enh)
COCCCN(C(C)=O)c1nc(-c2ccccc2)cs1	ELG1 genotox 13µM, ELG1 repair inh inconclusive, FLuc counter inconclusive, Rab9 promoter act inconclusive (no result: SMN2 splice enh)
Cc1ccc(-n2c(C)cc(C(=O)CSc3nncs3)c2C)cc1	ELG1 genotox inconclusive, ELG1 repair inh inconclusive, NPC1 prom act 1µM, FLuc counter 3µM, Rab9 promoter act 0.5µM
COc1ccc(C(=O)Nc2ccc3cn[nH]c3c2)c(OC)c1	ELG1 genotox inconclusive, ELG1 repair inh inconclusive, NPC1 prom act inconclusive, FLuc counter 6µM, Rab9 promoter act inconclusive, SMN2 splice enh 13µM
O=C(CCn1c(=O)c2cccn2c2ccc(F)cc21)NCCc1ccccc1Cl	none (no result: ELG1 genotox, ELG1 repair inh, NPC1 prom act, Rab9 promoter act, SMN2 splice enh)
O=C(/C=C/c1ccc([N+](=O)[O-])s1)N1CCCCC1	ELG1 repair inh inconclusive
CC(=O)N1CCN(C(=O)c2ccco2)CC1	none (no result: SMN2 splice enh)
COc1ccc(/C=N/n2c(C)nc3ccccc3c2=O)cc1OC	none (no result: SMN2 splice enh)
Cc1ccc(C(=O)NNC(=S)Nc2cccc3ccccc23)s1	ELG1 repair inh inconclusive, FLuc counter 10.7µM (no result: SMN2 splice enh)
C=CCN(CC=C)c1cnn(-c2nc3ccccc3[nH]2)c(=O)c1Cl	ELG1 genotox inconclusive, ELG1 repair inh inconclusive, NPC1 prom act 2µM, FLuc counter 6µM, Rab9 promoter act 0.71µM (no result: SMN2 splice enh)
Cc1cc(C)nc(Nc2ccc(N3CCOCC3)cc2)n1	FLuc counter inconclusive
CCOC(=O)C1=C(C)NC(C)=C(C(=O)OCC)C1C(=O)OCC(=O)N1c2ccccc2CC1C (configuration not stated)	ELG1 repair inh 23µM
COc1ccc(OC)c(NC(=O)N2c3ccccc3Sc3ccccc32)c1	none (no result: ELG1 genotox, ELG1 repair inh, NPC1 prom act, Rab9 promoter act)
Cc1c(NC(=O)c2cc(-n3cnnc3)ccc2Cl)cccc1-c1nc2ccccc2s1	ELG1 repair inh inconclusive, NPC1 prom act inconclusive, FLuc counter 0.6µM, Rab9 promoter act 3.5µM, SMN2 splice enh 5.6µM
Cc1ccc(C)c(NC(=O)N2CCc3ccccc3C2)c1	ELG1 genotox inconclusive, ELG1 repair inh inconclusive, FLuc counter inconclusive, Rab9 promoter act inconclusive (no result: SMN2 splice enh)
CN1CCN(Cc2nc3ccccc3c(=O)n2Cc2nc(-c3ccccc3F)cs2)CC1	ELG1 repair inh 16.4µM, FLuc counter inconclusive (no result: SMN2 splice enh)
CCc1cccc2c(C(=O)COC(=O)/C=C/c3ccc(O)c(OC)c3)c[nH]c12	ELG1 repair inh 21µM, FLuc counter inconclusive
Cc1ccc(OCCSc2nc3ccccc3n2CC(=O)N2CCOCC2)cc1	none (no result: ELG1 genotox, ELG1 repair inh, NPC1 prom act, Rab9 promoter act, SMN2 splice enh)
Cn1c(CCN2CCN(c3ccccn3)CC2)nc2cc(NC(=O)COc3ccc(Cl)cc3)ccc21	ELG1 repair inh 9.2µM (no result: SMN2 splice enh)
Cc1cccc(C)c1-n1c(SCC(=O)N2CC(=O)Nc3ccccc32)nc2ccccc2c1=O	none
Cc1cc(C(=O)COC(=O)c2cccc(S(=O)(=O)N(C)C)c2)c(C)n1CC1CCCO1 (configuration not stated)	ELG1 repair inh inconclusive, NPC1 prom act inconclusive, FLuc counter 0.95µM, Rab9 promoter act 3.5µM (no result: SMN2 splice enh)
Cc1ccc(NC(=O)CSc2ncc(S(=O)(=O)c3ccccc3)c(=O)[nH]2)cc1C	FLuc counter inconclusive
Cc1ccc2oc3c(c(=O)c2c1)C(c1ccc(OCC(N)=O)cc1)N(Cc1ccc2c(c1)OCO2)C3=O (configuration not stated)	none (no result: ELG1 genotox, ELG1 repair inh, NPC1 prom act, Rab9 promoter act)
COc1ccc(-c2nc3c4ccccc4[nH]c(=O)n3n2)cc1	FLuc counter 8.49µM (no result: ELG1 genotox, ELG1 repair inh, NPC1 prom act, Rab9 promoter act)
